# Screening data deposited in PubChem by Bradner/Qi Labs at DFCI.
# CBX7 inh: CBX7 chromodomain binding inhibitors, primary screen, biochemical, AlphaScreen; AlphaScreen His6-CBX7 / biotin-H3K27me3 peptide binding; active compounds read low; Chromobox protein homolog 7 (Homo sapiens), O95931; hit rate 1.1% among 66,000; normalised signal (fraction of DMSO) (no concentration beside the values); AID 1224903, 2016; in the data active = normalised signal below about 0.5
# Numbers stand for hits; - = inactive. This excerpt belongs to a sample that is enriched for hits.
SMILES,CBX7 inh
O=C(c1nn2c(C(F)(F)F)cc(-c3ccccc3)nc2c1Cl)N1CCCCCC1,-
N#Cc1nc(COc2ccccc2F)oc1N1CCN(Cc2ccccc2)CC1,0.46
Brc1ccc2nc(-c3ccccn3)c(Nc3ccc4c(c3)OCO4)n2c1,-
N#Cc1nc(COc2ccccc2F)oc1N1CCCCCC1,-
Cc1ccccc1OCC(O)Cn1c(C(F)(F)F)nc2ccccc21 (stereo unspecified),-
CCOc1ccccc1-c1nc(-c2ccc(NC(=O)c3cccs3)cc2)no1,-
COc1ccc(-c2cc(-c3c(O)c(OC)c4occc4c3OC)[nH]n2)cc1OC,0.45
O=C(Nc1ccc(Cl)c(Cl)c1)Nc1cccc2cccnc12,-
Cc1ccc(C(=O)Nc2c(C(N)=O)oc3ccccc23)cc1C,-
CC(=O)Nc1nc(C)c(-c2csc(Nc3ccc(O)cc3)n2)s1,-
O=C(CCN1C(=O)COc2ccccc21)NCc1ccccn1,0.16
COc1ccc(CN2C(=O)c3cccnc3C2Nc2ccc(C)cc2)cc1 (stereo unspecified),-
CCc1nnc(NC(=O)c2ccc(C(C)(C)C)cc2)s1,-
Cc1cc(=O)oc2c1ccc1occ(Nc3ccc(Br)c(Cl)c3)c12,-
